Compound activity as filed in PubChem BioAssay.
Sm TGR inh – S. mansoni TGR enzyme inhibition. Q962Y6. purified TGR, DTNB reduction, TNB absorbance 405 nm. Potency, µM (doses to about 114 µM), for inactives: at the highest dose activity change, negative = inhibition, actives largely listed as inhibitors. 360,000 tested, 3% active. AID 485364; active = well fitted inhibition curve with a large enough effect; inconclusive = small, poorly fitted or top-dose-only effect; inactive = no such curve, though single readings can be large or run the other way; note: potency is the fitted concentration of half-maximal effect; % is set by controls: 0 for no effect and ±100 for the full control effect; nearly all actives have a fitted effect of over 60% in size
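Kinetic colorimetric format: TGR-catalysed, NADPH-driven DTNB reduction monitored via TNB absorbance. Enzyme dispensed at 20 nM; compound exposure 15 min at room temperature before reaction start.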
CHX counter – counter-screen for Shiga toxin inhibitors: cycloheximide protein synthesis inhibition. cell reporter, cycloheximide protein synthesis inhibition counterscreen. max response, %. 300,000 tested, 12% active; in the data active = max response mostly above about 13%, no sharp cut-off; inactive = mostly below about 14%; note: read at 38.3 µM for the half of the compounds with a filed dose; 0% is about no effect
Shiga inhibitor – Shiga toxin inhibition. Vero cells, Shiga toxin protein synthesis inhibition reporter. inhibition, % at 38.7 µM. 290,000 tested, 9.2% active; in the data active = inhibition mostly above about 28%, no sharp cut-off; inactive = mostly below about 43%; note: 0% is about no effect
FMDV inh – foot and mouth disease virus antiviral activity; FMDV antiviral cell-based qHTS; Potency, µM (series often up to 57.9 µM), without a hit: at the top dose activity change, negative = inhibition, actives largely listed as inhibitors; 410,000 tested, 1.2% active; calls by dose curve; tested in HEK293T cells; note: read-out not given here; potency is the fitted concentration of half-maximal effect; % is set by controls: 0 for no effect and ±100 for the full control effect; nearly all actives have a fitted effect of over 45% in size
Numbers without * were called inactive; ! = not confirmed by another sample. A selection: hits, their analogues and other compounds. The true share with any hit is near 12%.

Results for CCCCC(=O)Nc1cccc(-c2nc3ccccc3s2)c1 ?
Sm TGR inh: 11%; FMDV inh: 31%

How did CCOc1ccc(CNC(=O)c2cccn2-c2nnc(N3CCCCC3)s2)cc1OC do in these assays?
Sm TGR inh: -10%; FMDV inh: -27%

Results for O=C(NC1(C(F)(F)F)N=C(c2ccccc2)N(Cc2ccccc2)C1=O)c1ccc(F)cc1 (centres undefined) ?
Sm TGR inh: 0%; FMDV inh: -23%

What do the screens show for `O=C(Nc1ccc2oc(-c3ccncc3)nc2c1)c1ccccc1F`?
Sm TGR inh: -1%; CHX counter: 13; Shiga inhibitor: 63*; FMDV inh: -13%

Results for CCC(=O)Nc1ccc2c(c1)ncn2-c1ccccc1OC ?
Sm TGR inh: 0%; CHX counter: 7; Shiga inhibitor: 24; FMDV inh: 5%

What do the screens show for `CCc1ccc(CNC(=O)c2ccc(NC(=O)C3=CSCCO3)cc2)cc1`?
Sm TGR inh: -23%; CHX counter: 33*; Shiga inhibitor: 21*; FMDV inh: 0%

What do the screens show for `Cc1cc(C)c(S(=O)(=O)Nc2cccc(-c3cn4ccccc4n3)c2)c(C)c1`?
Sm TGR inh: 9%; FMDV inh: 42%

What do the screens show for `COc1ccc(C[C@@H]2CN3C(=NC[C@@H]3C)N2CCNC(=O)c2ccc(C)c(Br)c2)cc1`?
Sm TGR inh: -15%; CHX counter: -1; Shiga inhibitor: -13; FMDV inh: -12%

How did O=C(NCCC1=CCCCC1)c1ccc(Br)o1 do in these assays?
Sm TGR inh: 7%; CHX counter: 28*; Shiga inhibitor: 84*; FMDV inh: 46%

Results for CCn1c(SCC(=O)Nc2nc3ccccc3s2)nc2c(c1=O)SC(C)C2 (centres undefined) ?
Sm TGR inh: 7%; CHX counter: 3; Shiga inhibitor: -8; FMDV inh: 32µM*

Results for COc1cccc(C2=NOC(C(=O)NCc3cccs3)C2)c1 (centres undefined) ?
Sm TGR inh: 4%; CHX counter: 26*; Shiga inhibitor: 54*; FMDV inh: 55%

What do the screens show for `Cc1nc(-c2cccc(NS(C)(=O)=O)c2)cs1`?
Sm TGR inh: 1%; CHX counter: 1; Shiga inhibitor: 33; FMDV inh: 9%

Results for Cc1c(C(=O)NCc2cccc(Cl)c2)sc2nc3n(c(=O)c12)CCCC3 ?
Sm TGR inh: 14µM*; FMDV inh: 0%

What do the screens show for `O=C(c1cc2ccccc2oc1=O)N(Cc1cccs1)Cc1ccccc1Cl`?
Sm TGR inh: 0%; CHX counter: 45*; Shiga inhibitor: 60*; FMDV inh: 29%

Results for COc1ccc(C(C)=O)cc1COC(=O)c1ccc(S(=O)(=O)N(C)C)cc1 ?
Sm TGR inh: 2.5µM*; CHX counter: 9; Shiga inhibitor: 17; FMDV inh: -16%

Results for CC(C)(C)c1csc(N/N=C/c2ccc(O)cc2)n1 ?
Sm TGR inh: -27%; CHX counter: 47*; Shiga inhibitor: 91*; FMDV inh: 26%

What do the screens show for `Cc1ccc(S(=O)(=O)/N=C(/Nc2ccccc2C)c2ccccc2)cc1`?
FMDV inh: 19%

How did Cc1cc(C(=O)CN2C(=O)NC3(CCCc4sccc43)C2=O)c(C)n1-c1ccccc1 (centres undefined) do in these assays?
Sm TGR inh: -8%; CHX counter: 39*; Shiga inhibitor: 29*; FMDV inh: 0%

How did CSCC[C@H](N)C(=O)N[C@@H](CCCN=C(N)N)C(=O)N[C@@H](Cc1ccccc1)C(=O)N[C@@H](Cc1ccccc1)C(=O)N[C@H](C(=O)O)C(C)C do in these assays?
CHX counter: -9; Shiga inhibitor: -10

What do the screens show for `Cc1cc(C(=O)N/N=C/c2ccc[nH]2)n[nH]1`?
Sm TGR inh: -1%; CHX counter: 16*; Shiga inhibitor: 36*; FMDV inh: 0%

How did Cc1ccc2nc(-c3ccc(NC(=S)NC(=O)CC(C)C)cc3)sc2c1 do in these assays?
Sm TGR inh: 0%; CHX counter: 34*; Shiga inhibitor: active; FMDV inh: 56%

How did O=C(CSc1nc2ccccc2c(=O)n1Cc1ccco1)N1CCCCCC1 do in these assays?
Sm TGR inh: -2%; CHX counter: 17*; Shiga inhibitor: 20; FMDV inh: inconclusive

Results for Cc1nc2c(C(=O)NCCC(C)C)cnn2c(C)c1Cc1c(F)cccc1Cl ?
Sm TGR inh: 20%; FMDV inh: -17%

What do the screens show for `CCOc1ccc(NC(=O)Nc2cc(C(C)C)c(O)cc2C)cc1`?
Sm TGR inh: inconclusive; CHX counter: 1; Shiga inhibitor: -1; FMDV inh: -19%

How did COc1cc(-c2noc(C)c2C#CCO)cc(OC)c1OC do in these assays?
Sm TGR inh: 32µM*; CHX counter: 5; Shiga inhibitor: -4; FMDV inh: -5%

Results for O=C(CSc1ncn[nH]1)c1ccc2c(c1)OCCO2 ?
Sm TGR inh: -21%; CHX counter: 18*; Shiga inhibitor: active; FMDV inh: 42%

What do the screens show for `O=C(O)c1ccc(OCc2cn3ccccc3n2)cc1`?
Sm TGR inh: 6%; CHX counter: 29*; Shiga inhibitor: 26*; FMDV inh: 23%

Results for O=C(Nc1cc(Cl)ccc1Cl)N1CCCC1 ?
Sm TGR inh: 8%; CHX counter: -2; Shiga inhibitor: -4; FMDV inh: -3%

What do the screens show for `COc1ccc2c(c1)C(c1ccc(C)o1)=NNC(c1cccnc1)=N2`?
Sm TGR inh: 1%; CHX counter: 1; Shiga inhibitor: 12; FMDV inh: -10%

How did COC(=O)c1cc2oc(C)cc2n1Cc1c(C)cc(C)cc1C do in these assays?
Sm TGR inh: 0%; FMDV inh: -15%

Results for CCCCC(O)(CCCC)C(=O)NN(C(=O)OCC)c1ccccc1 ?
Sm TGR inh: -1%; CHX counter: 1; Shiga inhibitor: 8; FMDV inh: -19%

How did Cc1oc(-c2cccs2)nc1CS(=O)CC(=O)NCCCOC(C)C (centres undefined) do in these assays?
Sm TGR inh: 14µM*; CHX counter: 3; Shiga inhibitor: -22; FMDV inh: -1%

What do the screens show for `COCCNC(=S)N1CCN(c2nc(-c3ccccc3)cs2)CC1`?
Sm TGR inh: 7%; CHX counter: -4; Shiga inhibitor: -3; FMDV inh: -21%

How did Cc1ccc(C)n1-c1ccc2c(c1)COC2=O do in these assays?
Sm TGR inh: 11µM*; CHX counter: -1; Shiga inhibitor: 31

What do the screens show for `COc1ccc(-c2ccc(CCC(=O)O)n2-c2ccccc2O)cc1`?
Sm TGR inh: 28µM*!; CHX counter: 47*; Shiga inhibitor: 79*; FMDV inh: 38%

How did COc1ccc(NC(=O)/C(C#N)=C\c2ccc(N3CCOCC3)o2)cc1 do in these assays?
Sm TGR inh: 45µM*; CHX counter: 24*; Shiga inhibitor: 61; FMDV inh: 13%

Results for Cc1nn(-c2ccccc2)c(C)c1/C=N/NC(=O)c1ccccc1O ?
Sm TGR inh: 3%; CHX counter: 42*; Shiga inhibitor: 38*; FMDV inh: -6%

What do the screens show for `CC(C)CCNC(=O)c1ccc2c(c1)N(Cc1ccccc1F)C(=O)c1ccccc1S2(=O)=O`?
Sm TGR inh: 4%; FMDV inh: 27%

What do the screens show for `O=C(Nc1cccnc1)c1cc(-c2ccccc2)on1`?
Sm TGR inh: 1%; CHX counter: 13; Shiga inhibitor: 23; FMDV inh: 56%

What do the screens show for `O=C(Cc1ccc([N+](=O)[O-])cc1)c1ccc(O)cc1O`?
Sm TGR inh: 11%; CHX counter: 16*; Shiga inhibitor: 61*; FMDV inh: 24%
